SMILES strings stand for the structures. “And” between values parts separate entries of the source, which are not always exact repeats. Equal entries are not always repeated. Inconclusive results are not listed. The source made the active and inactive calls.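 How the source made its calls, unless noted: active means compounds killing one labelled cell type while sparing the other, by normalised counts and ratio limits, not self-fluorescent; inactive means the rest.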

The record followed here is PubChem BioAssay.

Test [1] in a line: stimulators of insulin release from INS-1E, primary screen, cell-based, 5 mM glucose, NPC library (AID 1117329;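 active means compound raises insulin release from rat beta cells at 5 mM glucose, no numeric limit stated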). The following applies: rat INS-1E insulin secretion, at 10 µM, stronger effect = higher value.
The nature of test [2]: growth inhibition of GSK3B-pretreated HCT116 cells – cell-based, CellTiter-Glo, 0.2 to 20 µM (AID 1117336;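 active means compounds lowering colon cancer cell viability after pretreatment blocking the GSK3B kinase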). Conditions: HCT116 viability after GSK3B inhibitor, at 20 µM, stronger effect = higher value.
Test [3] can be described thus: inhibition of endothelial tube formation, primary screen, imaging, VEGF stimulated, CD31 staining, tube area, NPC library (AID 1117340;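 active means compound that reduces growth-factor-driven endothelial tube area in a mixed cell culture, no cutoff stated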). The following applies: VEGF-stimulated ADSC/ECFC co-culture, at 10 µM, stronger effect = higher value.
A short description of test [4]: glucagon-like peptide 1 release enhancers, primary assay, NCI-H716 cell line, NPC library (AID 1117341;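 active means compound raises GLP1 secretion from the human gut endocrine cells, with no numeric limit stated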). Conditions: NCI-H716 cells, at 10 µM, stronger effect = higher value.
Test [5] in a line: HCT116 colon cancer cell growth inhibition, primary screen, CellTiter-Glo luminescence, NPC library (AID 1117342;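 active means compounds that lower survival of HCT116 colon cancer cells in the luminescence readout, no numeric limit stated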). Conditions: at 20 µM (top of the series).
The nature of test [6]: CellTiter-Glo luminescent readout of SW480 viability loss, NPC library primary (AID 1117343;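 active means compounds that lower viability of the colon cancer cells in the luminescence readout, with no numeric limit stated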). Conditions: CellTiter-Glo luminescence; at 20 µM (top of the series).
Test [7] is described as follows: decreased DLD-1 cellular survival, CellTiter-Glo luminescent readout, NPC compound collection, primary HTS (AID 1117346;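 active means compounds that lower survival of DLD-1 colon cancer cells in the luminescence readout, no cutoff given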). Conditions: DLD-1 viability, CellTiter-Glo luminescence; at 20 µM (top of the series).
Test [8] deals with 6-phosphogluconate dehydrogenase, decarboxylating (Homo sapiens) (UniProt P52209). The experiment in a line: 6PGD enzyme inhibitors, primary screen, biochemical, human, recombinant enzyme, NADPH absorbance (AID 1159550;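 active means at least 20% inhibition of 6-phosphogluconate dehydrogenase activity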). The following applies: recombinant 6PGD, NADPH absorbance 341 nm; at 10 µM; stronger effect = higher value.
Test [9] in a line: differential killing of epithelial or mesenchymal cells, primary screen, imaging, PC-3E GFP, TEM4-18 mCherry, co-culture (AID 1345086).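 On all read-outs here: cells exposed to compound for 72 h before imaging.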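 On red/green cell ratio (normalised): normalised mesenchymal count divided by normalised epithelial count so high means epithelial killing.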 Conditions: imaging cell counts, at 1 µM; for red/green cell ratio (normalised): actives lie on both sides, counts scaled to control wells, 1 = unselective.
In test [10] the test system is Aerobactin synthetase IucA (Klebsiella pneumoniae). As to the kind of experiment: IucA aerobactin synthetase inhibitors, biochemical, Tocris library, absorbance (AID 1345561; call rule not given here;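 further: 100% = enzyme without compound and 0% = no enzyme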). The following applies: purified IucA enzyme assay, absorbance (OD) read-out; stronger effect = lower value;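 tested at 8 µM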.
The nature of test [11]: growth inhibition of DIPG glioma cells, dose response, cell-based, SU-DIPG-XVII, MIPE5.0, CellTiter-Glo, qHTS (AID 1347060; cut-off not given, nearly all actives have AC50 up to about 26 µM;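 on AC50: cells exposed to compound for 48 hours before viability readout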). The following applies: SU-DIPG-XVII viability, CellTiter-Glo ATP luminescence.
The nature of test [12]: growth inhibition of DIPG glioma cells, dose response, cell-based, SU-DIPG-XIII, MIPE5.0, CellTiter-Glo, qHTS (AID 1347064; cut-off not given, nearly all actives have AC50 up to about 23 µM;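 on AC50: cells exposed to compound for 48 hours before the viability read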). Conditions: SU-DIPG-XIII viability, CellTiter-Glo ATP luminescence.
[13] abbreviates: measured here: epithelial PC-3E GFP cell survival.
Setting [14] is: measured here: mesenchymal TEM4-18 mCherry cell survival.

6-phosphogluconate dehydrogenase, decarboxylating (Homo sapiens), sequence (P52209 whole entry, looked up): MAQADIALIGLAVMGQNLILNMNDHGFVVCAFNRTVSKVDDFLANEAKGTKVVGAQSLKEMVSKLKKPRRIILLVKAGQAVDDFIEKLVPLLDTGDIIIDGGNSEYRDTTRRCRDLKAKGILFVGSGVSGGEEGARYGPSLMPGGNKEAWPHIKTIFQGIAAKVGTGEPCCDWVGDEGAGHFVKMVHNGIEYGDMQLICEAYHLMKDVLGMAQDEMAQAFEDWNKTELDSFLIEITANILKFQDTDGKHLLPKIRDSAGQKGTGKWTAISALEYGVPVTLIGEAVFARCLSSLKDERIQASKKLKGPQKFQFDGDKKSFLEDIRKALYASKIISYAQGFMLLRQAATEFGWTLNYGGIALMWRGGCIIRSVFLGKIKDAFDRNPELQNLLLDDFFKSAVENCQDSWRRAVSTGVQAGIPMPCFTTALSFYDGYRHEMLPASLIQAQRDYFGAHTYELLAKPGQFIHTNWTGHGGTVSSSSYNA

Turning to `O=c1c(O)c(-c2ccc(O)c(O)c2)oc2cc(O)cc(O)c12`, the insulin secretion stimulation in test [1] was -2.9% (inactive). In addition, the viability decrease in test [2] was 81.4% (active). The tube area decrease in test [3] is 42.7% (active). The GLP1 secretion stimulation in test [4] is 5.9% (inactive). Further, the inhibition of viability in [5] is 4.5% (inactive). The figures for the viability decrease (inhibition) in test [6] and in test [7] were 70.2% (active) and 46.2% (inactive), respectively. The inhibition in test [8] was 26.1% (active). Also, the red/green cell ratio (normalised) in test [9] was 0.91 (inactive). In addition, the normalised cell number in [9] (setting [13]) was determined as 1.15; in [9] (setting [14]), 1.04. In addition, the remaining activity in test [10] was 113% (inactive). Also, the compound was called inactive in test [11] and in test [12].

With `CC(N)C(=O)OC(C)(C)Cc1ccc(Cl)cc1` (stereo not drawn), the insulin secretion stimulation in [1] was 4.8% (inactive). For the same compound, in [2], the viability decrease was 7.1% (inactive). Further, the tube area decrease in [3] was -6.7% (inactive). Besides, the GLP1 secretion stimulation in test [4] is 5.8% (inactive). In addition, in [5], the inhibition of viability was 50% (active). For the same compound, the viability decrease (inhibition) is 13.1% (inactive) in [6] and 20.6% (inactive) in test [7]. Besides, the inhibition in test [8] is -7.62% (inactive). Further, the red/green cell ratio (normalised) in [9] was 1.21 (inactive). The normalised cell number was found to be 0.96 in [9] (setting [13]) and 1.16 in test [9] (setting [14]).

As to `COc1ccc(CCN2CCC(Nc3nc4ccccc4n3Cc3ccc(F)cc3)CC2)cc1`, the insulin secretion stimulation in test [1] is 5.85% (inactive). Besides, the viability decrease in test [2] was 108% (active). The tube area decrease in test [3] was 98.1% (active). Also, the GLP1 secretion stimulation in [4] was 14% (inactive). The inhibition of viability in [5] is 112% (active). The viability decrease (inhibition) in [6] was 129% (active); in test [7], 100% (active). In test [8], the inhibition is 14.2% (inactive). The red/green cell ratio (normalised) in test [9] was 1.02 (inactive). For the same compound, the normalised cell number in [9] (setting [13]) was 1.09; in test [9] (setting [14]) it was 1.11. Besides, the remaining activity in [10] is 97.7% (inactive).

For the compound `Cc1ccc(C(=O)Nc2ccc(S(=O)(=O)O)c3cc(S(=O)(=O)O)cc(S(=O)(=O)O)c23)cc1NC(=O)c1cccc(NC(=O)Nc2cccc(C(=O)Nc3cc(C(=O)Nc4ccc(S(=O)(=O)O)c5cc(S(=O)(=O)O)cc(S(=O)(=O)O)c45)ccc3C)c2)c1`, the insulin secretion stimulation in test [1] was 1.6% (inactive). Besides, in test [2], the viability decrease is -23.9% (inactive). In addition, the tube area decrease in test [3] was 6% (inactive). In addition, the GLP1 secretion stimulation in test [4] was 36.3% (active). In test [5], the inhibition of viability was -17.7% (inactive). In addition, the viability decrease (inhibition) is -22.7% (inactive) in test [6] and 8.3% (inactive) in test [7]. In addition, in test [8], the inhibition was 27.5% (active). Besides, in test [9], the red/green cell ratio (normalised) is 1.23 (inactive) and 0.9 (inactive). The normalised cell number in [9] (setting [13]) is 0.96 and 1.07; in [9] (setting [14]), 1.17 and 0.97. Also, in test [10], the remaining activity was 38.8% (active). Also, the AC50 in test [11] was 14400 nM (active). In addition, in [12], the compound was classed as inactive.

On to `COC(=O)Nc1nc2ccc(C(=O)c3cccs3)cc2[nH]1`, for which the insulin secretion stimulation in test [1] is -0.3% (inactive). Moreover, the viability decrease in test [2] was 69.2% (active). Further, in test [3], the tube area decrease is 105% (active). Further, the GLP1 secretion stimulation in [4] was -3.1% (inactive). In [5], the inhibition of viability is 60.8% (active). Moreover, the viability decrease (inhibition) in test [6] is 22.9% (inactive); in [7], 58.6% (active). Further, in [8], the inhibition is -7.55% (inactive). Further, the red/green cell ratio (normalised) in [9] was 1.09 (inactive). For the same compound, the values for the normalised cell number in test [9] (setting [13]) and in [9] (setting [14]) were 0.15 and 0.17, respectively. The remaining activity in [10] is 122% (inactive). Moreover, the AC50 is 148 nM (active) in [11] and 833 nM (active) in [12].

Regarding `Nc1c(Br)cc(Br)cc1CNC1CCC(O)CC1` (stereo not drawn), the insulin secretion stimulation in test [1] was 4.7% (inactive). In [2], the viability decrease was 33.6% (inactive). In addition, in test [3], the tube area decrease was 20.4% (inactive). Besides, in [4], the GLP1 secretion stimulation is -1.7% (inactive). Moreover, the inhibition of viability in test [5] is 34.3% (inactive). For the same compound, the viability decrease (inhibition) is 11.2% (inactive) in test [6] and 14% (inactive) in test [7]. In addition, the inhibition in [8] is -12.9% (inactive). For the same compound, the red/green cell ratio (normalised) in test [9] is 0.72 (inactive). Besides, the figures for the normalised cell number in test [9] (setting [13]) and in test [9] (setting [14]) were 1.16 and 0.84, respectively. For the same compound, in [10], the remaining activity is 105% (inactive).

In the case of `CC(=O)Oc1cccc2c1C(=O)c1c(OC(C)=O)cc(C(=O)O)cc1C2=O`, the insulin secretion stimulation in [1] was 1.8% (inactive). Moreover, in [2], the viability decrease is 106% (active). The tube area decrease in [3] was 6.3% (active). In addition, in [4], the GLP1 secretion stimulation is -2% (inactive). In addition, the inhibition of viability in test [5] was 100% (active). Also, the viability decrease (inhibition) is 59.1% (active) in test [6] and 64.3% (active) in test [7]. Moreover, the inhibition in test [8] was -1.78% (inactive). Besides, the red/green cell ratio (normalised) in test [9] is 0.93 (inactive). In addition, the normalised cell number came to 1.07 in test [9] (setting [13]) and 0.99 in [9] (setting [14]).
